One molecule from PubChem BioAssay (NCATS) can be followed below.

Values joined by “and” are separate entries in the source; they are usually repeats but may differ in a detail not shown here. Identical values can stand only once. Records with an inconclusive call do not appear. Active and inactive are the calls of the source. Unless noted, the call rests on the fitted dose curve; in most records, active means well fitted cell-killing curve with a large enough effect; inconclusive means small, poorly fitted or top-dose-only effect; inactive means flat fitted curve, though single readings scatter.

A short description of assay [1]: Cell Viability - LYMP2-002 (AID 977).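 Further: series mostly up to about 92 µM; plate controls were DMSO only for no effect and 92 µM tetraoctylammonium bromide for full effect.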 A digest of the protocol:
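Human lymphoblastoid cells (2500/well) in complete medium were preincubated 5 hr at 37 C, then exposed to compounds for 24 hr at 37 C. Intracellular ATP was read by CellTiter-Glo luminescence; AC50 came from Hill-equation concentration-response fits.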

Assay [2] is described as follows: Cell Viability - LYMP2-006 (AID 978). Further: series mostly up to about 92 µM; on the % scale 0 is the no-effect control and ±100 the full control effect; nearly all actives have a fitted effect of over 60% in size. The method, boiled down:
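Human lymphoblastoid cells, 2500 per well, were preincubated 5 hr at 37 C, then exposed to compounds for 24 hr at 37 C in complete medium. Viability was read as intracellular ATP by CellTiter-Glo luminescence; AC50 from Hill-equation fits of qHTS concentration-response data.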

Assay [3] in a line: Cell Viability - LYMP2-007 (AID 979).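 Further: cells exposed to compound for 24 h before reading; 0% = DMSO only and the negative end = 92 µM tetraoctylammonium bromide; nearly all actives have a fitted effect of over 60% in size.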 The method, boiled down:
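qHTS cytotoxicity: 2500 cells/well, 5 hr 37 C settle, compound 24 hr 37 C, CellTiter-Glo 30 min RT, luminescence. Decrease in ATP = toxicity. AC50 by standard Hill equation; tetraoctylammonium bromide positive control.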

The nature of assay [4]: Cell Viability - LYMP2-008 (AID 980). Further: on the % scale 0 is the no-effect control and ±100 the full control effect; nearly all actives have a fitted effect of over 60% in size. A digest of the protocol:
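Luminescent ATP read-out (CellTiter-Glo, 30 min RT) after 24 hr compound exposure at 37 C of human lymphoblastoid cells in complete medium. Decrease in ATP taken as cytotoxicity; AC50 derived by standard Hill fit of qHTS concentration-response data.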

Assay [5] can be described thus: Cell Viability - LYMP2-012 (AID 982).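 Further: cellular ATP by luciferase luminescence where a drop means cytotoxicity; cells exposed to compound for one day before reading; 0% = DMSO only and full loss = 92 µM tetraoctylammonium bromide; nearly all actives have a fitted effect of over 55% in size.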
The nature of assay [6]: Cell Viability - LYMP2-014 (AID 983).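 Further: series mostly up to about 92 µM; plate controls were DMSO only for no effect and 92 µM tetraoctylammonium bromide for full effect; nearly all actives have a fitted effect of over 50% in size.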 A digest of the protocol:
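2500 cells/well, 5 hr 37 C; cpd 24 hr 37 C, complete medium; CellTiter-Glo 30 min RT, luminescence; ATP loss = toxicity; AC50 via Hill eqn; tetraoctylammonium bromide positive control.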

Assay [7] is described as follows: Cell Viability - LYMP2-016 (AID 984). Further: on the % scale 0 is the no-effect control and ±100 the full control effect; nearly all actives have a fitted effect of over 55% in size. The method, boiled down: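 Human lymphoblastoid cells (LYMP2-016), 2500/well in complete medium, preincubated 5 hr at 37 C, then compound-treated 24 hr at 37 C. Intracellular ATP read by CellTiter-Glo luminescence after 30 min at room temperature; AC50 from Hill-equation concentration-response fits.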
Assay [8] can be described thus: Cell Viability - LYMP2-018 (AID 985).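 Further: plate controls were DMSO only for no effect and tetraoctylammonium bromide at 92 µM for full effect; nearly all actives have a fitted effect of over 50% in size.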 The method, boiled down:
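2500 cells/well; 5 hr 37 C; cmpd 24 hr 37 C, complete medium; CellTiter-Glo 30 min RT; luminescence. Tetraoctylammonium bromide positive control. AC50 via Hill fit.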

Assay [9] in a line: Cell Viability - LYMP2-020 (AID 986).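 Further: series mostly up to about 92 µM; plate controls were DMSO only for no effect and tetraoctylammonium bromide at 92 µM for full effect; nearly all actives have a fitted effect of over 55% in size.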 A digest of the protocol:
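qHTS, 2500 cells/well; 5 hr then 24 hr compound exposure, 37 C; CellTiter-Glo luminescence after 30 min RT; ATP decrease taken as cytotoxicity; AC50 via Hill equation; tetraoctylammonium bromide positive control.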

A short description of assay [10]: Cell Viability - LYMP2-024 (AID 988).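 Further: plate controls were DMSO only for no effect and 92 µM tetraoctylammonium bromide for full effect; nearly all actives have a fitted effect of over 60% in size.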 A digest of the protocol: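 ATP-based luminescence (CellTiter-Glo, 30 min RT) after 24 h compound exposure at 37 C of 2500 lymphoblastoid cells/well; decrease in ATP taken as cytotoxicity. qHTS concentration-response fitted to standard Hill equation for AC50.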
The nature of assay [11]: Cell Viability - LYMP2-026 (AID 989). Further: on the % scale 0 is the no-effect control and ±100 the full control effect; nearly all actives have a fitted effect of over 50% in size. The method, boiled down:
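qHTS cytotoxicity: 2500 cells/well, 5 hr 37 C, compound 24 hr 37 C, CellTiter-Glo 30 min RT, luminescence. Tetraoctylammonium bromide positive control. AC50 via standard Hill fit.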

Assay [12] in a line: Cell Viability - LYMP1-002 - Assay at 24 hr (AID 993). Further: on the % scale 0 is the no-effect control and ±100 the full control effect. The method, boiled down: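 CellTiter-Glo luminescence (intracellular ATP) after 24 h compound exposure, 37 C, in LYMP1-002 human lymphoblastoid cells; decreased ATP taken as cytotoxicity. AC50 from standard Hill fit of concentration-response curves.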
Assay [13] in a line: Cell Viability - LYMP1-002 - Assay at 40 hr (AID 994). A digest of the protocol: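 qHTS cytotoxicity; 2500 cells/well, 5 hr 37 C settle, compound 40 hr 37 C. CellTiter-Glo, 30 min RT, luminescence (ATP). Concentration-response, Hill fit → AC50. Pos. ctrl tetraoctylammonium bromide.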
Assay [14] in a line: qHTS Assay for Identification of Small Molecule Inducers of Hypoxia Response (AID 2120; active means well fitted curve in the direction sought with a large enough effect in the signal ratio, with a control signal flat, not every such curve was filed as active; the % refers to the signal ratio; further: 0% is about no effect). A digest of the protocol: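 Read-out: CCF4 FRET emission ratio 460nm/530nm (excitation 405nm), converted to %Activity, with AC50 fitted across a compound titration. ME-180 cells carried an HRE-driven beta-lactamase reporter; compound exposure 17 h, 37 degrees C.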
In general terms: Quantitative high-throughput screening tests each substance at several concentrations.

Assay [15] deals with Estrogen receptor (Homo sapiens) (UniProt P03372). As to the kind of experiment: qHTS assay for small molecule antagonists of estrogen receptor alpha signaling (AID 588513; active means well fitted curve in the direction sought with a large enough effect in the signal ratio, with a control signal flat, not every such curve was filed as active; the % refers to the signal ratio; further: on the % scale 0 is the no-effect control and ±100 the full control effect). The method, boiled down: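 ER-alpha-UAS-bla GripTite HEK 293 cells in medium with 2% charcoal/dextran-treated FBS were preincubated 4 h at 37 C, dosed with compound (1:2 titration), stimulated with 0.5nM 17-beta-estradiol for 18 h, then read by CCF4 beta-lactamase fluorescence.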
Estrogen receptor (Homo sapiens), sequence (P03372 whole entry, looked up): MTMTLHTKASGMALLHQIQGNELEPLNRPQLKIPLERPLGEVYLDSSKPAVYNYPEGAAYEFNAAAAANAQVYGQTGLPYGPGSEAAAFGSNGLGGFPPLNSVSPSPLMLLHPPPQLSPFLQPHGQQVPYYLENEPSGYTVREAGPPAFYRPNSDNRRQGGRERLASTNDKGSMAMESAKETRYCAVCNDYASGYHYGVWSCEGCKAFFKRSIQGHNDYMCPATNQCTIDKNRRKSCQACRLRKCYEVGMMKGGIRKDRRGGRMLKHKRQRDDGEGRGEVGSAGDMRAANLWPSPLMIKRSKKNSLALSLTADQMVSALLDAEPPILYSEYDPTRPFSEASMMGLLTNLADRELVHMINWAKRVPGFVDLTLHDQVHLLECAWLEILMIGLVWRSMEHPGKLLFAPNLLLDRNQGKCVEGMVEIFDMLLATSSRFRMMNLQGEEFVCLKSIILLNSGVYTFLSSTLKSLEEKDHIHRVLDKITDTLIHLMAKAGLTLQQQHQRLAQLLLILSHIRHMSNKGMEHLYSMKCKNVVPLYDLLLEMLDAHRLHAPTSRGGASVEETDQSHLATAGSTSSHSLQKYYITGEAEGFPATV

Assay [16] concerns the target Bile acid receptor (Homo sapiens) (UniProt Q96RI1). As to the kind of experiment: qHTS assay for small molecule antagonists of farnesoid X receptor signaling (AID 588526; calls by dose curve; further: on the % scale 0 is the no-effect control and ±100 the full control effect). The method, boiled down:
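Beta-lactamase reporter antagonist mode: HEK293T FXR-UAS-bla cells, titrated compound, CDCA stimulation, 16 h 37 C, CCF4 dye 2 h RT. Data normalized to CDCA 50 uM and DMSO; Hill-fit IC50.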

The target is the same in assay [17]. Briefly: qHTS assay for small molecule agonists of farnesoid X receptor signaling (AID 588527; calls by dose curve;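 further: series mostly up to about 77 µM; 0% = vehicle basal and 100% = reference agonist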). The note with it: HEK293T FXR-UAS-bla, beta-lactamase ratio, 16 h; activation: stronger effect = higher value. The method, boiled down: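 Read-out: beta-lactamase reporter fluorescence with CCF4 substrate in GeneBLAzer FXR-UAS-bla HEK293T cells, after 16 h compound exposure at 37 C. Response scaled between DMSO basal (0%) and chenodeoxycholic acid at 100 uM (100%).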

For assay [18], the target named is Glucocorticoid receptor (Homo sapiens) (UniProt P04150). As to the kind of experiment: qHTS assay for small molecule antagonists of glucocorticoid receptor signaling (AID 588533; active means well fitted inhibition curve with a large enough effect in the signal ratio, with a control signal flat, not every such curve was filed as active; the % refers to the signal ratio;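 further: cells stimulated with 2 nM dexamethasone as agonist; on the % scale 0 is the no-effect control and ±100 the full control effect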). The method, boiled down: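 Antagonist-mode qHTS: compound titrations added to GRE-bla HeLa cells, then dexamethasone 2 nM final; 18 h, 37 C. CCF4 FRET fluorescence normalized to dexamethasone and DMSO; IC50 from Hill fit.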
Glucocorticoid receptor (Homo sapiens), sequence (P04150 whole entry, looked up): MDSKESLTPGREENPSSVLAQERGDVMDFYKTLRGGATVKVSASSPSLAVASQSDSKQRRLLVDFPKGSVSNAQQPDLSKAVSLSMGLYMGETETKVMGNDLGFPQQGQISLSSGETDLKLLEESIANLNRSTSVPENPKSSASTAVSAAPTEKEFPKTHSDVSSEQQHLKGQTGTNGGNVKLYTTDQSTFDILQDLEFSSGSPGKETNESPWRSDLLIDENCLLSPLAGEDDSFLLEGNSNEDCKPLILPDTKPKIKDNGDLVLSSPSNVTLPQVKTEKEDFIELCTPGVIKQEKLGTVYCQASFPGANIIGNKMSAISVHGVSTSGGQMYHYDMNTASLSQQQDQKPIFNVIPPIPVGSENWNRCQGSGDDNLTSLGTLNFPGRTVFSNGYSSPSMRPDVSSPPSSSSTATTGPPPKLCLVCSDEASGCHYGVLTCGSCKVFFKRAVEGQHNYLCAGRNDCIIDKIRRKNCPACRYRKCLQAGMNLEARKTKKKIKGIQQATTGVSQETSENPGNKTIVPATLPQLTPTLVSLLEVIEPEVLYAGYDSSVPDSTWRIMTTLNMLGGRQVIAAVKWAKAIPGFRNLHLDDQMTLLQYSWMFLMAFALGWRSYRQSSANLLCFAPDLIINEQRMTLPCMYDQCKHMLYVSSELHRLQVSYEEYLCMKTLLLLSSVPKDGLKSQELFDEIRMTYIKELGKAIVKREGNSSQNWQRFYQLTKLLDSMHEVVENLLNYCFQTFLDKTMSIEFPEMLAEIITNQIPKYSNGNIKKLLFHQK

The target of assay [19] is Peroxisome proliferator-activated receptor gamma (Homo sapiens) (UniProt P37231). As to the kind of experiment: qHTS assay for small molecule agonists of peroxisome proliferator-activated receptor gamma signaling (AID 588536; active means well fitted curve in the direction sought with a large enough effect in the signal ratio, with a control signal flat, not every such curve was filed as active; the % refers to the signal ratio;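 further: 0% = DMSO basal wells and 100% = rosiglitazone at 2 µM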). A digest of the protocol:
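Beta-lactamase reporter read-out: CCF4 fluorescence (ex 405, em 460/530 nm) after 2 h at RT. HEK293 GeneBLAzer cells were treated for 16 h at 37 C. Hill fits gave EC50 and efficacy versus 2 uM rosiglitazone (100%) and DMSO (0%).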

The target is the same in assay [20]. As to the kind of experiment: qHTS assay for small molecule antagonists of peroxisome proliferator-activated receptor gamma signaling (AID 588537; active means well fitted inhibition curve with a large enough effect in the signal ratio, with a control signal flat, not every such curve was filed as active; the % refers to the signal ratio;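 further: reporter cells co-stimulated with 50 nM rosiglitazone agonist during compound treatment; % of control where 0% means no effect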). The method, boiled down: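 Cell-based beta-lactamase assay; GW9662 served as the antagonist control. Stimulation used rosiglitazone, final 50 nM, 16 h, 37 C.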
Assay [21] addresses Vitamin D3 receptor (Homo sapiens) (UniProt P11473). As to the kind of experiment: qHTS assay for small molecule antagonists of vitamin D receptor signaling (AID 588541; calls by dose curve). A digest of the protocol: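 Antagonist-mode beta-lactamase reporter assay: HEK293T VDR-UAS-bla cells were exposed to titrated compound alongside 1-alpha,25-dihydroxyvitamin D3 at 3 nM final for 16 h. Values were normalized to the 50 nM agonist control and DMSO basal, with IC50 and efficacy from Hill equation fits.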

The target is the same in assay [22]. Briefly: qHTS assay for small molecule agonists of vitamin D receptor signaling (AID 588543; calls by dose curve;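 further: 0% = DMSO basal and 100% = reference agonist control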). A digest of the protocol:
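GeneBLAzer VDR-UAS-bla HEK293T cells in 2% charcoal-stripped FBS medium were dosed with compound titrations for 16 h at 37 °C; CCF4 β-lactamase readout (405 nm ex, 460/530 nm em). EC50 and efficacy from Hill fits, normalized to 50 nM calcitriol (100%) and DMSO (0%).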

The nature of assay [23]: qHTS assay for small molecule agonists of retinoid X receptor alpha signaling (AID 588544; calls by dose curve;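 on activation: 0% = DMSO basal wells and 100% = reference agonist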). The note with it: HEK293T RXRa-UAS-bla, beta-lactamase reporter, 18 h; 530 nm emission.
Assay [24] concerns the target Retinoic acid receptor RXR-alpha (Homo sapiens) (UniProt P19793). Described as above.

Vitamin D3 receptor (Homo sapiens), sequence (P11473 whole entry, looked up): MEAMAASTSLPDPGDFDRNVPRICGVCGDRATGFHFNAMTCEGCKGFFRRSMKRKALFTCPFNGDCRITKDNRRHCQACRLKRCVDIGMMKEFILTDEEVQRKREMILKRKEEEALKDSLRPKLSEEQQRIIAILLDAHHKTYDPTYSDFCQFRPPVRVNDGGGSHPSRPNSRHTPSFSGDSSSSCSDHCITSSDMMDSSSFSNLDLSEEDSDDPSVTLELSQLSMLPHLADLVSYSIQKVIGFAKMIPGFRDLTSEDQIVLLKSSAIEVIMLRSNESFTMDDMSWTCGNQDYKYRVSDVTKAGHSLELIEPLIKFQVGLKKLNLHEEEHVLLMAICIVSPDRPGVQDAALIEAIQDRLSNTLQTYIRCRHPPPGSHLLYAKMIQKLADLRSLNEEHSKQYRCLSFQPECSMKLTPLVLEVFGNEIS
Bile acid receptor (Homo sapiens), sequence (Q96RI1 whole entry, looked up): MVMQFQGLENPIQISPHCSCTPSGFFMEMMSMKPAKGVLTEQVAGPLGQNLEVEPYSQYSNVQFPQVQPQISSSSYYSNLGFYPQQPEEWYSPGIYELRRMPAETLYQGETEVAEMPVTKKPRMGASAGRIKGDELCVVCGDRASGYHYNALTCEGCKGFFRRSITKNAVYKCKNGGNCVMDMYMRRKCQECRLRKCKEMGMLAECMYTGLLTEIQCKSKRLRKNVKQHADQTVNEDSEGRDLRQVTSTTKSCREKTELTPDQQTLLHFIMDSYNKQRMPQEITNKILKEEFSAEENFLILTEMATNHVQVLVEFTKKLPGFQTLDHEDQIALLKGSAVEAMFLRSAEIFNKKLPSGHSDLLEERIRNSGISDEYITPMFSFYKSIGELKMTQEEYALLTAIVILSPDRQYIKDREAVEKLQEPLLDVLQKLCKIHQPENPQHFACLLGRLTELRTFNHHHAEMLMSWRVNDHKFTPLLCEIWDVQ
Peroxisome proliferator-activated receptor gamma (Homo sapiens), sequence (P37231 whole entry, looked up): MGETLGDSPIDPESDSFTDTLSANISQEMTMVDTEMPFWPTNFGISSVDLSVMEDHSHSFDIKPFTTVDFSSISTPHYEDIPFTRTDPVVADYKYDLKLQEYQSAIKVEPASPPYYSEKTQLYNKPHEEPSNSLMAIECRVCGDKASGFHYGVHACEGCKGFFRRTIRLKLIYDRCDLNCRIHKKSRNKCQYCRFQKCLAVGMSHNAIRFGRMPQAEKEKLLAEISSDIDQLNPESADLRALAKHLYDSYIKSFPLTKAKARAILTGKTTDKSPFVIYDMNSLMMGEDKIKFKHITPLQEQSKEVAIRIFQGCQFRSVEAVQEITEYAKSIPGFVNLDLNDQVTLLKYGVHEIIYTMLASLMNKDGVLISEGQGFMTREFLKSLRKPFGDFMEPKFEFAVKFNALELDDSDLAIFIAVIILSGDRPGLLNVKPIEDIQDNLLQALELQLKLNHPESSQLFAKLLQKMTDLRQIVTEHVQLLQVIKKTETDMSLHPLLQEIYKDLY
Retinoic acid receptor RXR-alpha (Homo sapiens), sequence (P19793 whole entry, looked up): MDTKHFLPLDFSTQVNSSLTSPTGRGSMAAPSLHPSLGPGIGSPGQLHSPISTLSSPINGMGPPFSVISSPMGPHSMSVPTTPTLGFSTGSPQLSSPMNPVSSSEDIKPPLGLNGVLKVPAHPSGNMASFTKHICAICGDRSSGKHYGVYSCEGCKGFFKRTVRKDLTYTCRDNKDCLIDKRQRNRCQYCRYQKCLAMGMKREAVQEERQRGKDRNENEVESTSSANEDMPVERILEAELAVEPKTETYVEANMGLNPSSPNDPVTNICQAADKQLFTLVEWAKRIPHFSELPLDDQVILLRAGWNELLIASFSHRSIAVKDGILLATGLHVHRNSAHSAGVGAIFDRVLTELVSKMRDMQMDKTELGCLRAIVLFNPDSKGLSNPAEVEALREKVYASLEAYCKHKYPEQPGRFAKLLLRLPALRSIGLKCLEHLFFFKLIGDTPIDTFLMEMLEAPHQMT

As for `COC(=O)c1ccccc1C(=O)OC`, the molecule was classed as inactive in [1], in [2], in assay [3], in [4], in assay [5] and in [6]. Moreover, the molecule was classed as inactive in [7], in assay [8], in [9], in assay [10], in assay [11] and in assay [12]. The molecule was classed as inactive in assay [14], in assay [19], in assay [21] and in assay [24]. Further, the Potency entry in assay [13], in [15], in assay [16], in [18], in assay [20] and in assay [22] was “inactive” each time. In addition, in assay [17], the activation was -0.299% (inactive) and -2.92% (inactive). For the same molecule, in [23], the max response is -8.66%.
